Screens from PubChem BioAssay.
PLC-gamma1 inh = PLC-gamma1 enzyme inhibitors, primary screen, biochemical, fluorescence, purified enzyme | 1-phosphatidylinositol 4,5-bisphosphate phosphodiesterase gamma-1 (Homo sapiens), P19174 | fluorogenic substrate | inhibition, % at 12.2 µM | hit rate 0.84% among 370,000; in the data active means inhibition above about 9.5%
ADAM17 inh = ADAM17 inhibitors, primary screen, biochemical, QFRET. Disintegrin and metalloproteinase domain-containing protein 17 (Homo sapiens), P78536. inhibition, % at 6.95 µM. hit rate 0.83% among 370,000. recombinant ADAM17, EDANS/DABCYL FRET peptide cleavage;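 active means inhibition above the mean of compounds lying between control limits plus 3 SD, set per campaign, cut at about 8.5% in these data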
PLCb3 inh = human PLC-beta3 inhibitors, primary screen, biochemical, fluorescence; 1-phosphatidylinositol 4,5-bisphosphate phosphodiesterase beta-3 (Homo sapiens), Q01970; Purified PLC-beta3, fluorogenic substrate; inhibition, % at 12.2 µM; hit rate 0.18% among 370,000; in the data active means inhibition above about 11%
ADAM10 inh = human ADAM10 inhibitors, primary screen, biochemical, QFRET, HTS. Disintegrin and metalloproteinase domain-containing protein 10 (Homo sapiens), O14672. inhibition, % at 7 µM. hit rate 0.62% among 370,000. AID 720582, 2013. recombinant ADAM10, EDANS/DABCYL FRET peptide cleavage, 3 h;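 active means inhibition above a per-campaign cutoff equal to the mean of compounds falling between control-based bounds plus 3 SD, cut at about 20% in these data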
proKLK7 act = proKLK7 zymogen activators, primary screen, biochemical, fluorescence intensity | Kallikrein-7 (Homo sapiens), P49862 | purified proKLK7, EDANS-DABCYL substrate fluorescence; 100% is mature enzyme control, 0% vehicle | activation, % at 7 µM | hit rate 0.9% among 370,000 | AID 652039, 2013;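 active means activation above the mean of all tested compounds plus 3 SD, computed per campaign excluding outliers beyond control limits, cut at about 13% in these data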
sPLA2-III inh = human group III sPLA2 inhibitors, primary screen, biochemical, QFRET, BODIPY PC-A2 liposome substrate; QFRET BODIPY PC-A2 liposome hydrolysis, fluorescence; inhibition, % at 12.2 µM; hit rate 0.56% among 370,000;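 active means inhibition above mean plus 3 SD of compounds lying within the high and low control bounds, cut at about 19% in these data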
Target sequence (Q9NZ20 whole entry, looked up): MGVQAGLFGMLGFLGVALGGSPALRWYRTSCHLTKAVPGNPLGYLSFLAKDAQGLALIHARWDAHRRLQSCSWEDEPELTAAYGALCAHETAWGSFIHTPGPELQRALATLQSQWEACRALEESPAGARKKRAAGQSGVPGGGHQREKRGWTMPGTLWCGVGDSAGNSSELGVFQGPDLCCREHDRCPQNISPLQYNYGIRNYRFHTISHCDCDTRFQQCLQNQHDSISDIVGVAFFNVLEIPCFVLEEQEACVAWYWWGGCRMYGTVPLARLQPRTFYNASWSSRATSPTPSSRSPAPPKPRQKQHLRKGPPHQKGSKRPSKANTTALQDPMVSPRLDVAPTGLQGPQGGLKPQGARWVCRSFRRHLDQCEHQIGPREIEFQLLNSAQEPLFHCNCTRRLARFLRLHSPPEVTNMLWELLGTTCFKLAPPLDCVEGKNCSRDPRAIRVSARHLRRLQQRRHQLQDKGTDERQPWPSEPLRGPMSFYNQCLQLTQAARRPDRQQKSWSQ
ADAM10 counter = ADAM10 inhibitors, counter-screen for ADAM17 exosite inhibitor project, biochemical, FRET, human ADAM10. shares compounds with ADAM17 inh. inhibition, % at 6.95 µM. recombinant ADAM10, EDANS/DABCYL FRET peptide cleavage, 3 h. hit rate 47% among 2,900. AID 743256, 2014;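 active means mean inhibition over the triplicate runs exceeds the activity threshold set in the earlier primary screen, cut at about 20% in these data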
ADAM17 confirm = ADAM17 inhibitors, hit retest, confirmation, biochemical, QFRET peptide cleavage; shares compounds with ADAM17 inh; recombinant ADAM17, EDANS/DABCYL QFRET peptide cleavage; inhibition, % at 6.95 µM; hit rate 65% among 2,900; AID 743257, 2014;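 active means mean inhibition across replicates above the hit cutoff set in the primary screen, cut at about 8.5% in these data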
Numbers stand for hits; 0 = inactive; - = no result given. Rows were chosen to be rich in hits. Some 3.4% of all compounds tested hit in one or more screens of this group.

SMILES	PLC-gamma1 inh	ADAM17 inh	PLCb3 inh	ADAM10 inh	proKLK7 act	sPLA2-III inh	ADAM10 counter	ADAM17 confirm
C=CC[C@@H](CC(=O)N[C@H](CO)Cc1ccccc1)C(=O)N[C@H](COC(=O)[C@@H](CC=C)Cc1ccc(F)cc1)C(C)(C)C	0	8.7	0	0	0	0	33.6	19.2
CN(C(=O)c1ccccn1)c1nnc(-c2cccnc2)s1	0	0	0	0	0	0	-	-
CCOC(=O)C1(Cc2ccccc2C(F)(F)F)CCN(C2CCN(C(C)=O)CC2)CC1	0	0	0	0	0	0	-	-
COc1ccc(N2CC(C)Cn3c2nc2c3c(=O)n(CCN3CCOCC3)c(=O)n2C)cc1 (stereo unspecified)	0	0	0	0	0	0	-	-
CCC1(CC)SCCNC1=O	0	9.1	0	0	0	0	0	0
Cc1sc2ncnc(NCCCO)c2c1C	0	0	0	0	0	0	-	-
COc1cccc(NC(=O)N(C)C[C@H]2OCc3cn(nn3)CCCC(=O)N([C@H](C)CO)C[C@@H]2C)c1	0	0	0	0	0	0	-	-
Cc1cc(OCC(=O)NCC(c2ccc(F)cc2)N2CCOCC2)ccc1Cl (stereo unspecified)	0	0	0	0	0	0	-	-
Cc1cc2c(c(=O)o1)[C@@]1(C(=O)N(C)c3ccccc31)C1=C(CC3(CCCCC3)OC1=O)O2	0	0	0	0	0	0	-	-
COc1ccc(-n2nnnc2SCC(=O)c2cccc(OC)c2)cc1	0	10.3	0	0	0	0	0	0
CCC(=O)c1ccc(OCC(=O)OCC(=O)NC2CCCCCCC2)cc1	0	9.5	0	0	0	0	0	8.8
Cc1ccc(C)c(NC(=O)CSc2nnc(NC(=O)C3CC3)s2)c1	0	0	0	0	0	0	-	-
O=C(COc1ccccc1Cl)Nc1cnn(Cc2ccccc2)c1	0	9.4	0	0	0	0	0	0
COc1cccc(CC(=O)N(Cc2ccccc2)c2ccccc2C(=O)Nc2cc(OC)ccc2OC)c1	0	12	0	0	0	0	0	13
COC(=O)c1ccc(Cn2ccc3ccc(-c4ccc5ccn(C(=O)c6ccccc6OC)c5c4)cc32)cc1	0	0	0	0	0	0	-	-
O=C(CSCc1ccccc1Cl)Nc1ccc(C(=O)O)cc1	0	0	0	0	0	0	-	-
C/C(=N\NC(=O)CNC(=O)C(c1ccccc1)c1ccccc1)c1ccc(C(C)(C)C)cc1	0	10	0	0	0	0	0	0
COc1ccccc1C(=O)NC(=O)COC(=O)c1ccc([N+](=O)[O-])cc1	0	0	0	0	0	0	-	-
COc1ccc(/C=N/NC(=S)Nc2ccccc2)cc1COc1ccc(Br)cc1	0	0	0	0	0	0	-	-
CCCN(CC(=O)Nc1ccccc1OC)C(=O)c1ccc2[nH]c3c(c2c1)CC(C)CC3 (stereo unspecified)	0	13	0	0	0	0	29	16
CC(CNc1ccc(Cl)cc1)(CNc1ccc(Cl)cc1)[N+](=O)[O-]	0	9.9	0	0	0	0	24.8	0
CCN(CC)C(=O)CC[C@H]1CC[C@]2(CCCN(c3ccccc3)C2)O1	0	0	0	0	0	0	-	-
Cc1ccc(Nc2ncnc3sc(C)c(C)c23)cc1C	0	9.1	0	0	0	0	0	0
CC1(Cc2ccc(OC(F)(F)F)cc2)C(=O)Nc2c(Cl)ccc(Cl)c21 (stereo unspecified)	0	9.7	0	0	0	0	30.6	15.3
COc1ccccc1C(=O)Nc1ccc(S(=O)(=O)N2CCc3ccccc32)cc1	0	0	0	0	0	0	-	-
SMILES	PLC-gamma1 inh	ADAM17 inh	PLCb3 inh	ADAM10 inh	proKLK7 act	sPLA2-III inh	ADAM10 counter	ADAM17 confirm
O=C(NCC1CC1(Cl)Cl)Nc1ccc(Cl)c(Cl)c1 (stereo unspecified)	0	9.5	0	0	0	0	32	15
O=C(CCNC(=O)c1ccc(Cl)cc1)NCCC1=CCCCC1	0	8.7	0	0	0	0	0	9.2
O=C(Cc1ccc(Br)cc1)NCCc1ccc(Cl)cc1Cl	0	0	0	0	0	0	-	-
CN(c1ccc(OCC(=O)OCC(=O)c2c(N)n(C)c(=O)n(C)c2=O)cc1)S(=O)(=O)c1ccc2ccccc2c1	0	9.3	0	0	0	0	23	10
Cc1ccc(OCCN2CCN(CC(O)Cn3c4ccccc4c4ccccc43)CC2)cc1 (stereo unspecified)	0	0	0	0	0	0	-	-
Cc1[nH]n(-c2ncc(-c3ccccc3)s2)c(=O)c1C(c1ccc(Br)cc1)C(C#N)C#N (stereo unspecified)	0	8.7	0	0	0	0	0	12
CCCCOC(=O)C1=C(C)Nc2nnnn2C1c1ccccc1Cl (stereo unspecified)	0	9.6	0	0	0	0	0	0
CCSc1nsc(NC(=O)Nc2cccc(OC)c2)n1	0	10.8	0	0	0	0	0	14.1
COc1ccc(-n2ccnc2SCC(=O)NC2CCCC2)c(OC)c1	0	0	0	0	0	0	-	-
Cc1ccc(S(=O)(=O)Nc2ccc3c(c2)n(C)c(=O)n3C)c(C)c1	0	0	0	0	0	0	-	-
O=C1CCCC(O)=C1N=Nc1cccc(C(=O)O)c1	0	0	0	0	0	0	-	-
C=CCC[C@H](Cc1ccc(F)cc1)C(=O)OC[C@@H](NC(=O)[C@@H](CC=C)CC(=O)N(CCO)Cc1ccccc1)C(C)(C)C	0	12.4	0	0	0	0	38.4	19.4
O=C1NC(Cc2ccccc2)c2nc3ccc(F)cc3c(=O)n2-c2cc(Cl)ccc21 (stereo unspecified)	0	13	0	0	0	0	0	0
